These results are taken from the supplement of paper PMC10849652.

Targets with a hit are over-represented here; the source holds about 7,900 in all. About 0.6% of all pairs of compound and target were hits.

UniProt Q12906, sequence (Q12906 whole entry, looked up): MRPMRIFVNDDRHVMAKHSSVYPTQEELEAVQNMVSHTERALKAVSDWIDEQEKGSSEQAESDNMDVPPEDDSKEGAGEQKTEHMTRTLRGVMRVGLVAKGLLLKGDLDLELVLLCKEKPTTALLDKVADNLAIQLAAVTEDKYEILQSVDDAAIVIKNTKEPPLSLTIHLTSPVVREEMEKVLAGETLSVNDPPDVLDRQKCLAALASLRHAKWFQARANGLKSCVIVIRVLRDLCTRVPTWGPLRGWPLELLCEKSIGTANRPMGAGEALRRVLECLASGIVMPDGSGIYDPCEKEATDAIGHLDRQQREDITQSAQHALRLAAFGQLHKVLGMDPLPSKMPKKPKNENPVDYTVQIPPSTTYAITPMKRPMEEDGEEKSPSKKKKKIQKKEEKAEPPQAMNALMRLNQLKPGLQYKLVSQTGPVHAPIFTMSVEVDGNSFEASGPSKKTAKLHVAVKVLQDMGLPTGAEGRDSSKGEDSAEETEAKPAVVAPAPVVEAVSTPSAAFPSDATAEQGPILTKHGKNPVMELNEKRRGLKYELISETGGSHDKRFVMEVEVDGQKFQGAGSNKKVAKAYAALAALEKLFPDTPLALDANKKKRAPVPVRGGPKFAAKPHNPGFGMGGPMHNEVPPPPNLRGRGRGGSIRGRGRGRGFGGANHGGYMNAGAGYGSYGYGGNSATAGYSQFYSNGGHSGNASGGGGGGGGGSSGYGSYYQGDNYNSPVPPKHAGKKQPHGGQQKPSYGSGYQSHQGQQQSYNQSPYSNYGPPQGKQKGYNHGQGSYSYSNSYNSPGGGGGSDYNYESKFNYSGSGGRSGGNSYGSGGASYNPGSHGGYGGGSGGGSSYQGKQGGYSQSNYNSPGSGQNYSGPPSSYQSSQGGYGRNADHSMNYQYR
UniProt Q6P9B9, sequence (Q6P9B9 whole entry, looked up): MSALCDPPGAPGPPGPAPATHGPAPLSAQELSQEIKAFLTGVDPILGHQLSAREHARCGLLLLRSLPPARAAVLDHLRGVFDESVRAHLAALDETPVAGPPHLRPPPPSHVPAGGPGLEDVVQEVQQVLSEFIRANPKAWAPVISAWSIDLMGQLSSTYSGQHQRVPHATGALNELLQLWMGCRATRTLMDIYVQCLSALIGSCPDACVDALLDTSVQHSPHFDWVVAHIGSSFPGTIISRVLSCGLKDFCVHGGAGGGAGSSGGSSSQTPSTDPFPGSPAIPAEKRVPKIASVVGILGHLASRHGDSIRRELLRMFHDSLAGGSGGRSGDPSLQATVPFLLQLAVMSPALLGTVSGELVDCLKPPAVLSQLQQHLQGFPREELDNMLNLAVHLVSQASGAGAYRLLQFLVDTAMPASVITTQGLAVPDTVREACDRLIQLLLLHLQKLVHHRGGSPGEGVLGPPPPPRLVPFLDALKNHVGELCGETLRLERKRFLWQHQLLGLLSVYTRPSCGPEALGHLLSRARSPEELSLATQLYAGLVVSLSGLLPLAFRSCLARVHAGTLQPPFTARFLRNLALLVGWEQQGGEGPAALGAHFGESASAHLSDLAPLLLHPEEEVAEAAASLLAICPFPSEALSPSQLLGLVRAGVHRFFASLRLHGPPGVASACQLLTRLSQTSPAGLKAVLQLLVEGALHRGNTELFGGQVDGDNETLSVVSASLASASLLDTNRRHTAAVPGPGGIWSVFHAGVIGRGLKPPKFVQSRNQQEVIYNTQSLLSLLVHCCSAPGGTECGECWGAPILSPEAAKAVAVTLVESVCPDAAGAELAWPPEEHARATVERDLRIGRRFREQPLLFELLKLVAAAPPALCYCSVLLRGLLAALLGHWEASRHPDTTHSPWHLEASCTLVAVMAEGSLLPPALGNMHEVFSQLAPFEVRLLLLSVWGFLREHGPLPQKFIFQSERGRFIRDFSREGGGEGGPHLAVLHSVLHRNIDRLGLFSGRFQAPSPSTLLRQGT
UniProt Q12851, sequence (Q12851 whole entry, looked up): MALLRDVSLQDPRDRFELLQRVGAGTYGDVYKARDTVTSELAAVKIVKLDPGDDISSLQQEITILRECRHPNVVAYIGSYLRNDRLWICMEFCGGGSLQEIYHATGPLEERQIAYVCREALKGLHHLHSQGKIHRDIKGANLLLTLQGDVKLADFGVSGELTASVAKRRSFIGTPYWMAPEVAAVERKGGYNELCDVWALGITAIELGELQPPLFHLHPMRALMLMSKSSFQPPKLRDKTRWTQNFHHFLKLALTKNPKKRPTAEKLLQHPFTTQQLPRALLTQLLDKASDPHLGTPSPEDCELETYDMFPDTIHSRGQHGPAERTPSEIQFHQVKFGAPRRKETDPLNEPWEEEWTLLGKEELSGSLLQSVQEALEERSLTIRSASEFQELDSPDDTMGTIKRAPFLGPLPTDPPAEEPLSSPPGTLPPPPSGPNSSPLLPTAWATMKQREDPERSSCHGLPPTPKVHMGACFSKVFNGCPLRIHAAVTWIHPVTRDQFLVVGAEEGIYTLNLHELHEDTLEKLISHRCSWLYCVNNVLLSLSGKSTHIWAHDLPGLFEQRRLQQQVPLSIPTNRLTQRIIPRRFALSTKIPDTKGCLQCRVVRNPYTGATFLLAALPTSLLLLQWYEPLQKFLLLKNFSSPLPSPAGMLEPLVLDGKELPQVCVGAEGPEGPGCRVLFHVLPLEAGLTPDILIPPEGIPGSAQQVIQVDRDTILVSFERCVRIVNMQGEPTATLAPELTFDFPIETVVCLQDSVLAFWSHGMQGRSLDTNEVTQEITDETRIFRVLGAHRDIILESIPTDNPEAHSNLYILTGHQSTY
UniProt Q9NX70, sequence (Q9NX70 whole entry, looked up): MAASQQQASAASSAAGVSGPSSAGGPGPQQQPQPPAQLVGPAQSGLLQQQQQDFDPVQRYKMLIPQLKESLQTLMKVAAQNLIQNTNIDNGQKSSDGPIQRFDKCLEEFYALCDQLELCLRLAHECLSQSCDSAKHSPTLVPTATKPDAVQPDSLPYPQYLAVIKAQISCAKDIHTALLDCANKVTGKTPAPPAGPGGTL
UniProt O95819, sequence (O95819 whole entry, looked up): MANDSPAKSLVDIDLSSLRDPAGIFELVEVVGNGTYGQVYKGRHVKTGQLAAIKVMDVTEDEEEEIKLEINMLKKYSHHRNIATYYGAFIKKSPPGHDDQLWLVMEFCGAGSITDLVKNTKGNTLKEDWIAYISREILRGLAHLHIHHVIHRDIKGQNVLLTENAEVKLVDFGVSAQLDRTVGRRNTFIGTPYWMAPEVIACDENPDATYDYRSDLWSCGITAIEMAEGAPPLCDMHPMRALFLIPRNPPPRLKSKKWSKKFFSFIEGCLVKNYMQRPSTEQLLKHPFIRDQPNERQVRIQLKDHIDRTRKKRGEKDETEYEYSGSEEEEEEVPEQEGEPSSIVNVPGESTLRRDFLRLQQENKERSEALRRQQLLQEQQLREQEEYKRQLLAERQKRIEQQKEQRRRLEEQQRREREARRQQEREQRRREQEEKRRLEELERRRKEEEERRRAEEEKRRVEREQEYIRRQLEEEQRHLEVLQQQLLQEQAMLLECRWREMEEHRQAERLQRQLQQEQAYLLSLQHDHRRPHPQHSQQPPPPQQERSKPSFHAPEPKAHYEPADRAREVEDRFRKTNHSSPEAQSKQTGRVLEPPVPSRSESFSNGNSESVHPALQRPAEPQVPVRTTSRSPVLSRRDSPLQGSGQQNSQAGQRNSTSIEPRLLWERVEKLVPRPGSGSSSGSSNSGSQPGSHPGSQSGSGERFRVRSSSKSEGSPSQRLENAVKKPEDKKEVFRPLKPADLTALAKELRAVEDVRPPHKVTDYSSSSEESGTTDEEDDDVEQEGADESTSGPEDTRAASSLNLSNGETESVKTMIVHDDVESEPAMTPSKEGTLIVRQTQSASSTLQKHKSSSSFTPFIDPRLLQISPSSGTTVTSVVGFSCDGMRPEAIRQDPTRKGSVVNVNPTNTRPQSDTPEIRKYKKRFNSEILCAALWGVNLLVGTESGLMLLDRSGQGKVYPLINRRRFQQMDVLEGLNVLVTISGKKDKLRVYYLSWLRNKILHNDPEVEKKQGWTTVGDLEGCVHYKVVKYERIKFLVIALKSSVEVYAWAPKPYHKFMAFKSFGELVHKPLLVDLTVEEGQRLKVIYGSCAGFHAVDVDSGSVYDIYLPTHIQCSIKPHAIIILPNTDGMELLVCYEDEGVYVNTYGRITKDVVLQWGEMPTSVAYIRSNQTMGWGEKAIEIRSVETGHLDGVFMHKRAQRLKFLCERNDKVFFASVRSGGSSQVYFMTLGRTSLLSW
UniProt Q13422, sequence (Q13422 whole entry, looked up): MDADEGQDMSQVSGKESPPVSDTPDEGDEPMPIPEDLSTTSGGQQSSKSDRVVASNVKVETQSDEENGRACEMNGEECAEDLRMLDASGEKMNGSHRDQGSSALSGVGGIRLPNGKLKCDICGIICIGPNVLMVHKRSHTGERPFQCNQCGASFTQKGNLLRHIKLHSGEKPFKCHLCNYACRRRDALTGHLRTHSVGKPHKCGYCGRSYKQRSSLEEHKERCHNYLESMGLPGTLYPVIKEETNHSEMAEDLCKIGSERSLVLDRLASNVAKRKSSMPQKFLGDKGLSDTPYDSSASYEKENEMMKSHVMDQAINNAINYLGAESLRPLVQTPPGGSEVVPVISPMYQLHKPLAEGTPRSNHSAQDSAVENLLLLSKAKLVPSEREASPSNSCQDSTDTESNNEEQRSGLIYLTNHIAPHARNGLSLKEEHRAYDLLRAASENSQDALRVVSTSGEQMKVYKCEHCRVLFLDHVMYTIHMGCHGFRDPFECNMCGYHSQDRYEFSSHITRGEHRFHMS
UniProt P51884, sequence (P51884 whole entry, looked up): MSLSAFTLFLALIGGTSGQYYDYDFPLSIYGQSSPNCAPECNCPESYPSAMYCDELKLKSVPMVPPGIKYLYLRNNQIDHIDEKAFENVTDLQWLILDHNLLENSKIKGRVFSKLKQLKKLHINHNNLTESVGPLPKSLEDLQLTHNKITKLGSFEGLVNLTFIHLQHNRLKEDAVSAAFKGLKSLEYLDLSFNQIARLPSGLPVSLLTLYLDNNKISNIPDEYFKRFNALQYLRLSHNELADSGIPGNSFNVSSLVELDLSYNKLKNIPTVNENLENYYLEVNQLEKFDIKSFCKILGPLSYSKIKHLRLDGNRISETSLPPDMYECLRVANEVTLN

Compound in the first experiment: Cc1ccc(NC(=O)c2ccc(CN3CC[C@H](N(C)C)C3)c(C(F)(F)F)c2)cc1Nc1nccc(-c2cncnc2)n1 [bafetinib]
Kind of experiment: log2 fold change, soluble protein after heating vs DMSO (PISA); higher = thermal stabilisation; K562 cells, 10 uM, 30 min; active = over 0.2 and 3.5 SD of the protein, either way, in both replicates (recomputed). The gist of the method: (§1)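 Quantification of soluble protein used TMTpro 16plex LC-MS/MS, with channel sums equalised. Samples were the supernatant after 21,000xg for 90 min of pooled aliquots from K562 cells (2×10^6 cells/mL) treated with 10 μM compound for 30 min, heated for 3 min over 48°C-58°C, and extracted in PBS with 0.5% NP-40 at 4°C. Values, from duplicates, describe thermal stability against control samples on a log2 fold-change scale.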
Regarding INTS5 (UniProt Q6P9B9), the log2 fold change is -0.035 (inactive).
On the same count and under the same terms, the result for MAP4K2 (UniProt Q12851) reads -0.116 (inactive); that for MFAP3 (UniProt P55082), -0.385 (inactive).
In the case of MARCHF3 (UniProt Q86UD3), the log2 fold change is 0.109 (inactive).
On to LOX (UniProt P28300), for which the log2 fold change was -0.734 (active).
On the same count and under the same terms, the result for ILF3 (UniProt Q12906) reads 0.084 (inactive); that for LDLRAP1 (UniProt Q5SW96), -0.011 (inactive); that for LRFN1 (UniProt Q9P244), -0.017 (inactive).
On the same count and under the same terms, to IKZF1 isoform 2 (UniProt Q13422) belongs -0.217 (inactive).
Same read-out and setting: the result for MAP4 isoform 5 (UniProt P27816) reads -0.028 (inactive).

Compound in a further experiment: Cc1cccc(CC(=O)N2CCc3c2ccc(-c2cn(C)c4ncnc(N)c24)c3F)n1
Described as above. The gist of the method: as §1
For the target ITGA2B (UniProt P08514), the log2 fold change was 0.256 (inactive).
Same read-out and setting: the result for IKZF1 (UniProt R9R4D9) reads -0.164 (inactive); that for MAPK11 (UniProt Q15759), -0.116 (inactive); that for MAPK7 (UniProt Q13164), 0.034 (inactive).
Take LRRFIP1 isoform 4 (UniProt Q32MZ4): the log2 fold change is -0.046 (inactive).
The same measure, in the same setting: to KMT5A (UniProt Q9NQR1) belongs -0.218 (inactive).
As for MFSD12 isoform 3 (UniProt Q6NUT3), the log2 fold change was 0.047 (inactive).
For the target LEPROT (UniProt O15243), the log2 fold change is 0.03 (inactive).
Same read-out and setting: to IGFBP3 isoform 2 (UniProt P17936) belongs 0.043 (inactive).
Same read-out and setting: to KIZ (UniProt Q2M2Z5) belongs 0.268 (inactive).
Same read-out and setting: to MED17 (UniProt Q9NVC6) belongs -0.033 (inactive).

Compound in the next experiment: Cc1cn(-c2cc(NC(=O)c3ccc(C)c(Nc4nccc(-c5cccnc5)n4)c3)cc(C(F)(F)F)c2)cn1 [nilotinib]
The experiment is described as above. The gist of the method: as §1
For the target MAP4K4 isoform 6 (UniProt O95819), the log2 fold change is 0.047 (inactive).
On the same count and under the same terms, to INTS5 (UniProt Q6P9B9) belongs 0.146 (inactive); to ITGA2B (UniProt P08514), -0.04 (inactive); to MAP4K2 (UniProt Q12851), -0.187 (inactive).
Take LYN isoform 2 (UniProt P07948): the log2 fold change is -0.001 (inactive).
As to MAP3K20 isoform 2 (UniProt Q9NYL2), the log2 fold change was 0.098 (inactive).
With MAPRE3 isoform 2 (UniProt Q9UPY8), the log2 fold change was -0.539 (inactive).
Still for that read-out and setting: to MED29 (UniProt Q9NX70) belongs 0.017 (inactive); to MARCHF3 (UniProt Q86UD3), 0.156 (inactive).
As to LOX (UniProt P28300), the log2 fold change is -0.183 (inactive).
Turning to ILF3 (UniProt Q12906), the log2 fold change was -0.065 (inactive).
As for MAGED1 isoform 2 (UniProt Q9Y5V3), the log2 fold change was -0.035 (inactive).
Still for that read-out and setting: to LUM (UniProt P51884) belongs 0.449 (inactive).
Take IKZF1 isoform 2 (UniProt Q13422): the log2 fold change is 0.101 (inactive).
As to MAP4 isoform 5 (UniProt P27816), the log2 fold change was -0.181 (inactive).
The same measure, in the same setting: the result for MED17 (UniProt Q9NVC6) reads 0.069 (inactive).

Compound in a further experiment: Cc1nc(Nc2n[nH]c3c2CN(C(=O)N[C@H](CN(C)C)c2ccccc2)C3(C)C)c2sccc2n1
The experiment is described as above. The gist of the method:
as §1
With MAP4K4 isoform 6 (UniProt O95819), the log2 fold change is -0.034 (inactive).
Same read-out and setting: to INTS5 (UniProt Q6P9B9) belongs -0.08 (inactive); to ITGA2B (UniProt P08514), -0.013 (inactive); to MAP4K2 (UniProt Q12851), 0.024 (inactive).
The same measure, in the same setting: the result for LYN isoform 2 (UniProt P07948) reads -0.418 (inactive); that for MAP3K20 isoform 2 (UniProt Q9NYL2), 0.014 (inactive).
Still for that read-out and setting: the result for MAPRE3 isoform 2 (UniProt Q9UPY8) reads -0.355 (inactive); that for MED29 (UniProt Q9NX70), 0.027 (inactive); that for MARCHF3 (UniProt Q86UD3), 0.15 (inactive).
Turning to LOX (UniProt P28300), the log2 fold change was 0.175 (inactive).
Still for that read-out and setting: to ILF3 (UniProt Q12906) belongs 0.167 (inactive).
For the target MAGED1 isoform 2 (UniProt Q9Y5V3), the log2 fold change is -0.008 (inactive).
On the same count and under the same terms, the result for LUM (UniProt P51884) reads 0.036 (inactive).
On the same count and under the same terms, the result for IKZF1 isoform 2 (UniProt Q13422) reads -0.018 (inactive); that for MAP4 isoform 5 (UniProt P27816), 0.028 (inactive); that for MED17 (UniProt Q9NVC6), 0.079 (inactive).

Compound in another experiment: Cc1nc(Nc2ncc(C(=O)Nc3c(C)cccc3Cl)s2)cc(N2CCN(CCO)CC2)n1 [dasatinib]
Described as above. The gist of the method:
as §1
On to MAP4K4 isoform 6 (UniProt O95819), for which the log2 fold change is -0.001 (inactive).
The same measure, in the same setting: the result for INTS5 (UniProt Q6P9B9) reads -0.11 (inactive).
On the same count and under the same terms, the result for ITGA2B (UniProt P08514) reads 0.012 (inactive); that for IKZF1 (UniProt R9R4D9), -0.17 (inactive); that for MFAP3 (UniProt P55082), -0.083 (inactive).
The same measure, in the same setting: the result for MED29 (UniProt Q9NX70) reads 0.226 (inactive); that for LRRFIP1 isoform 4 (UniProt Q32MZ4), -0.095 (inactive); that for MFSD12 isoform 3 (UniProt Q6NUT3), -0.093 (inactive).
Consider LEPROT (UniProt O15243), for which the log2 fold change is 0.188 (inactive).
As to MAGED1 isoform 2 (UniProt Q9Y5V3), the log2 fold change is 0.057 (inactive).
Consider LUM (UniProt P51884), for which the log2 fold change is 0.002 (inactive).
On to IGFBP6 (UniProt P24592), for which the log2 fold change is -0.038 (inactive).
On the same count and under the same terms, the result for IGFBP3 isoform 2 (UniProt P17936) reads -0.001 (inactive).
On the same count and under the same terms, the result for LRFN1 (UniProt Q9P244) reads -0.129 (inactive); that for LSR isoform 3 (UniProt Q86X29), -0.074 (inactive); that for MAP2K5 (UniProt Q13163), 0.063 (inactive).
Still for that read-out and setting: the result for LIN52 (UniProt Q52LA3) reads -0.049 (inactive); that for LRRCC1 (UniProt Q9C099), 0.017 (inactive).
In the case of MED17 (UniProt Q9NVC6), the log2 fold change was -0.152 (inactive).
